Test results from PubChem BioAssay (NCATS).
Several values for one entry are separate records, joined by “and”; a condition that tells them apart may be missing. Identical values can stand only once. Results filed as inconclusive are left out. Entries that show only a call come without a potency. Unmarked numbers belong to inactive results. Activity calls are given as the source filed them. Calls come from the whole dose curve; as a rule, active = well fitted curve in the direction sought with a large enough effect; inconclusive = small, poorly fitted or top-dose-only effect, or another doubt; inactive = no such curve, though single readings can be large; an effect the other way counts as inactive or inconclusive.

Tests used:
[1] = target: Aldehyde dehydrogenase, mitochondrial (Homo sapiens) (UniProt P05091); assay: qHTS for Inhibitors of the Aldehyde Dehydrogenase Family (ALDH2) Primary screen (AID 2061308); note: nearly all actives have a fitted effect of over 55% in size; note: potency is the fitted concentration of half-maximal effect
[2] = target: Retinaldehyde dehydrogenase 3 (Homo sapiens) (UniProt P47895); assay: qHTS for Inhibitors of the Aldehyde Dehydrogenase Family (ALDH1A3) Primary screen (AID 2061315)
[3] = BET inhibitor-based combinations targeting novel dependencies in MECOM-rearranged (r) AML: MV-4-11 cell line (AID 2202233); note: potency is the fitted concentration of half-maximal effect; nearly all actives have a fitted effect of over 45% in size
Method in brief: (§1)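 First, 500 cells per well were seeded; next, drugs were pinned as 11-point doses; then plates sat 48 hr in the incubator; finally CellTiter-Glo was added and luminescence read, with AUC and Z-AUC computed.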

[4] = BET inhibitor-based combinations targeting novel dependencies in MECOM-rearranged (r) AML: HNT-34 cell line (AID 2202234); note: nearly all actives have a fitted effect of over 35% in size; note: potency is the fitted concentration of half-maximal effect
Method in brief: as §1

[5] = BET inhibitor-based combinations targeting novel dependencies in MECOM-rearranged (r) AML: UCSD-AML1 cell line (AID 2202235); note: nearly all actives have a fitted effect of over 40% in size; note: potency is the fitted concentration of half-maximal effect
Method in brief: as §1

[6] = BET inhibitor-based combinations targeting novel dependencies in MECOM-rearranged (r) AML: SET-2 cell line (AID 2202231); settings: SET-2 AML cells viability, CellTiter-Glo luminescence, 48 h; viability: stronger effect = lower value, concentration not given here; note: nearly all actives have a fitted effect of over 35% in size; note: potency is the fitted concentration of half-maximal effect
Method in brief: (§2)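 Each compound was tested at eleven concentrations on cells seeded at 500/well. After two days' incubation, ATP-based luminescence reported viability; responses relative to DMSO and blank wells yielded AUC and cell-line-centred Z-AUC.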

[7] = BET inhibitor-based combinations targeting novel dependencies in MECOM-rearranged (r) AML: AML-191 cell line (AID 2202236; note: nearly all actives have a fitted effect of over 35% in size; note: potency is the fitted concentration of half-maximal effect)
Method in brief: as §2

[8] = BET inhibitor-based combinations targeting novel dependencies in MECOM-rearranged (r) AML: AML-194 cell line (AID 2202237; note: nearly all actives have a fitted effect of over 40% in size; note: potency is the fitted concentration of half-maximal effect)
Method in brief: as §2

[9] = BET inhibitor-based combinations targeting novel dependencies in MECOM-rearranged (r) AML: OCI-AML3 cell line (AID 2202232); settings: Potency: OCI-AML3 viability; note: nearly all actives have a fitted effect of over 35% in size; note: potency is the fitted concentration of half-maximal effect
Method in brief: as §2

[10] = target: Retinaldehyde dehydrogenase 3 (Homo sapiens) (UniProt P47895); assay: qHTS for Inhibitors of the Aldehyde Dehydrogenase Family (ALDH1A3) Confirmatory screens (AID 2061311); note: nearly all actives have a fitted effect of over 60% in size; note: potency is the fitted concentration of half-maximal effect
[11] = target: Aldehyde dehydrogenase 1A1 (Homo sapiens) (UniProt P00352); assay: qHTS for Inhibitors of the Aldehyde Dehydrogenase Family (ALDH1A1) Confirmatory screens (AID 2061316); note: potency is the fitted concentration of half-maximal effect; nearly all actives have a fitted effect of over 65% in size

CCn1c(=O)c(-c2ccc(Cl)cc2Cl)cc2cnc(Nc3ccc(N4CCNCC4)c(F)c3)nc21
Potency [1]: inactive | Potency [2]: inactive | Potency [3]: 525 nM (active) | Potency [4]: 0.105 µM (active) | Potency [5]: 0.525 µM (active)

C[C@@H]1COC(Nc2ccc3ncnc(Nc4ccc(OCc5nccs5)c(Cl)c4)c3c2)=N1
Potency [1]: inactive | Potency [2]: inactive | Potency [3]: 18600 nM (active) | Potency [4]: 20.9 µM (active) | Potency [5]: 26.3 µM (active)

CN1CCN(c2cccc(Nc3nc4c(-c5ccc(S(C)(=O)=O)cc5)cccn4n3)c2)CC1
Potency [1]: inactive | Potency [2]: inactive | Potency [6]: 4.17 µM (active) | Potency [3]: 662 nM (active) | Potency [4]: 2.35 µM (active) | Potency [5]: 1.66 µM (active) | Potency [7]: 5.9 µM (active) | Potency [8]: 13.2 µM (active)

CCN1CCN(Cc2ccc(NC(=O)Nc3ccc(Oc4cc(NC)ncn4)cc3)cc2C(F)(F)F)CC1
Potency [1]: inactive | Potency [2]: inactive | Potency [3]: 2.3 nM (active)

CNCc1ccc(-c2cc(-c3nc(-c4ccc(S(=O)(=O)C(C)C)cc4)cnc3N)on2)cc1
Potency [1]: inactive | Potency [2]: inactive | Potency [9]: inactive | Potency [5]: 0.742 µM (active)

C[C@@H](Nc1ncnc2[nH]c(-c3ccc(O)cc3)cc12)c1ccccc1
Potency [1]: inactive | Potency [2]: inactive | Potency [6]: 5.25 µM (active) | Potency [3]: 14800 nM (active) | Potency [4]: 14.8 µM (active) | Potency [7]: 14.8 µM (active)

O=C(Cn1c(=O)n(Cc2cccs2)c(=O)c2cccnc21)Nc1ccccc1F
Potency [10]: inactive

Cc1cnc(Nc2ccc(F)cc2Cl)nc1-c1c[nH]c(C(=O)NC(CO)c2cccc(Cl)c2)c1 (stereo not given)
Potency [1]: inactive | Potency [9]: 4.68 µM (active) | Potency [3]: 296 nM (active)

CN1Cc2nc(Nc3ccc(C(F)(F)F)cc3)ccc2OCC1=O
Potency [10]: 15.8 µM (active)

CCc1ccccc1NC(=O)c1ccc(F)c(S(=O)(=O)N2CCN(c3cccc(Cl)c3)CC2)c1
Potency [10]: inactive

CC(C)NC(=O)COc1cccc(-c2nc(Nc3ccc4[nH]ncc4c3)c3ccccc3n2)c1
Potency [1]: inactive | Potency [2]: inactive | Potency [5]: inactive | Potency [8]: 16.6 µM (active)

CN(C)Cc1nnc(C2CC(NC(=O)c3ccc4scnc4c3)C2)n1C (stereo not given)
Potency [10]: inactive

CCOc1ccccc1NC(=O)Nc1cc(C(=O)NCc2ccc(C)cc2)ccc1N1CCCC1
Potency [10]: inactive

COc1ccccc1-c1ccc2ncc(Nc3cccc(O)c3)n2n1
Potency [10]: inactive

CC(/C=C/C(=O)NO)=C\[C@@H](C)C(=O)c1ccc(N(C)C)cc1
Potency [1]: inactive | Potency [6]: 0.372 µM (active) | Potency [9]: 0.662 µM (active) | Potency [3]: 417 nM (active) | Potency [5]: 1.05 µM (active) | Potency [7]: 1.18 µM (active) | Potency [8]: 1.18 µM (active)

O=C(CSc1nc(-c2ccco2)nc2cc(=O)[nH]n12)Nc1ccccc1Cl
Potency [10]: inactive

Cc1ccnc(NC(=S)N2CCN(c3cc(Cl)cc(Cl)c3)CC2)c1
Potency [1]: 2.24 µM (active) | Potency [11]: 5.65 µM (active)

Cc1cccc(-c2cccc(CN)c2)c1
Potency [10]: inactive

CC(=O)N1CCN(c2ccc(N)cc2)CC1
Potency [1]: inactive | Potency [11]: 25.2 µM (active)

CCOCc1ccccc1Nc1ncnc2onc(-c3ccc(Cl)cc3)c12
Potency [10]: inactive

O=C(CC1CCOCC1)NCc1ccc(N2CCOCC2)cc1
Potency [10]: inactive

Cn1cc(-c2cnc(Nc3ccncc3)c3c2CCO3)cn1
Potency [10]: inactive

COc1ccccc1-n1c(=O)c(C(=O)NC(C)C)nc2cccnc21
Potency [10]: inactive

O=C(Nc1ccc(Oc2ccccc2)cc1)c1ccc(F)c(S(=O)(=O)N2CCN(c3cccc(Cl)c3)CC2)c1
Potency [10]: inactive

COc1cccc(-c2nccc3c(=O)cc(N4CCOCC4)oc23)c1
Potency [10]: inactive

COc1ccc2[nH]c(S(=O)Cc3ncc(C)c(OC)c3C)nc2c1 (stereo not given)
Potency [1]: inactive | viability [6]: 97.7% | Potency [9]: inactive | Potency [4]: inactive | Potency [7]: inactive | Potency [8]: inactive

Cc1ccc(C(=O)c2cn(Cc3cccc(F)c3)c3nc(C)ccc3c2=O)cc1
Potency [10]: inactive

Cc1cc(=O)[nH]c(CCNc2nc(-c3ccncc3)nc3c2c(C)nn3C)n1
Potency [10]: inactive

Cc1c(F)ccc(C(=O)Nc2cc([N+](=O)[O-])ccc2N2CCN(C)CC2)c1Cl
Potency [1]: inactive | Potency [2]: inactive | Potency [3]: 3320 nM (active) | Potency [4]: inactive | Potency [5]: inactive | Potency [7]: inactive

COc1ccc(C(=O)NCc2nnc3ccc(-c4ccccc4)nn23)c(C)c1
Potency [10]: inactive

Cc1cccc(-c2[nH]ncc2-c2ccc(F)c(-c3cnn(CCO)c3)c2)n1
Potency [1]: inactive | Potency [2]: inactive | Potency [5]: inactive | Potency [8]: inactive

CCn1nc(-c2cccc(-c3ccnn3C)c2)nc1N(C)C
Potency [10]: inactive

CCc1cccc(C)c1NC(=O)CSc1nc2ccncc2[nH]1
Potency [10]: inactive

O=C(CCc1ccccc1)Nc1ccc([C@@H](O)[C@H]2COCC(=O)N2Cc2ccncc2)cc1
Potency [10]: inactive

CCOc1ccc(NC(=O)Nc2cc3c(cc2N2CCCCC2)n(C)c(=O)n3C)cc1
Potency [10]: inactive

C=CC(=O)Nc1cccc(Nc2nc(Nc3ccc(N4CCN(C(C)=O)CC4)cc3OC)ncc2C(F)(F)F)c1
Potency [1]: inactive | Potency [6]: 14.8 µM (active) | Potency [9]: 18.6 µM (active) | Potency [3]: 2950 nM (active) | Potency [4]: 4.17 µM (active) | Potency [7]: 9.34 µM (active) | Potency [8]: 18.6 µM (active)

O=C(c1ccc(/C=C/c2n[nH]c3ccccc23)cc1)N1CCNCC1
Potency [1]: inactive | Potency [2]: inactive | Potency [3]: 132 nM (active) | Potency [4]: 3.72 µM (active) | Potency [5]: 3.32 µM (active) | Potency [7]: 2.95 µM (active)

CCOc1ccc(NC(=O)CN2CCN(c3ccc(Cl)cc3)CC2)cc1
Potency [10]: inactive

Cc1c[nH]c2ncnc(N3CCC(CN)(C(=O)Nc4cccc(OC(=O)N(C)C)c4)CC3)c12
Potency [1]: inactive | Potency [2]: inactive | Potency [3]: 1.86 µM (active) and 1.05 µM (active) | Potency [5]: inactive

O=C(Nc1ccc([C@@H](O)[C@H]2COCC(=O)N2CCCc2ccccc2)cc1)c1ccco1
Potency [10]: inactive

Cc1c(NC(=O)OCC2COCCN2)cn2ncnc(Nc3ccc4c(cnn4Cc4cccc(F)c4)c3)c12 (stereo not given)
Potency [1]: inactive | Potency [2]: inactive | Potency [3]: 18600 nM (active) | Potency [5]: inactive | Potency [7]: 23.5 µM (active)
